# Test results: PubChem BioAssay (Tox21)
# Inconclusive results are not listed. Entries that show only a call come without a potency. Calls of active or inactive are those of the source. Calls follow the shape of the full dose curve.
# Molecular target: Thyrotropin receptor (Homo sapiens) (UniProt P16473)
# Experiment: qHTS assay to identify small molecule antagonists of the thyroid stimulating hormone receptor (TSHR) signaling pathway (AID 1259385); also: nearly all actives have a fitted effect of over 20% in size
# Conditions: TSHR-HEK293 cAMP HTRF, TSH-stimulated antagonist mode; series mostly up to 92.4 µM
# Procedure, shortened: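 Antagonist mode: compound-treated TSHR-expressing HEK293 cells were stimulated with 1.5 ng/mL TSH (final) in presence of Ro20-1724 for 30 min at RT. HTRF cAMP detection after 1 h; each compound tested at 15 concentrations, triplicate.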
# Potency is read from the fitted curve at half-maximal effect.
# Chain of Thyrotropin receptor (Homo sapiens) (P16473 whole entry, looked up): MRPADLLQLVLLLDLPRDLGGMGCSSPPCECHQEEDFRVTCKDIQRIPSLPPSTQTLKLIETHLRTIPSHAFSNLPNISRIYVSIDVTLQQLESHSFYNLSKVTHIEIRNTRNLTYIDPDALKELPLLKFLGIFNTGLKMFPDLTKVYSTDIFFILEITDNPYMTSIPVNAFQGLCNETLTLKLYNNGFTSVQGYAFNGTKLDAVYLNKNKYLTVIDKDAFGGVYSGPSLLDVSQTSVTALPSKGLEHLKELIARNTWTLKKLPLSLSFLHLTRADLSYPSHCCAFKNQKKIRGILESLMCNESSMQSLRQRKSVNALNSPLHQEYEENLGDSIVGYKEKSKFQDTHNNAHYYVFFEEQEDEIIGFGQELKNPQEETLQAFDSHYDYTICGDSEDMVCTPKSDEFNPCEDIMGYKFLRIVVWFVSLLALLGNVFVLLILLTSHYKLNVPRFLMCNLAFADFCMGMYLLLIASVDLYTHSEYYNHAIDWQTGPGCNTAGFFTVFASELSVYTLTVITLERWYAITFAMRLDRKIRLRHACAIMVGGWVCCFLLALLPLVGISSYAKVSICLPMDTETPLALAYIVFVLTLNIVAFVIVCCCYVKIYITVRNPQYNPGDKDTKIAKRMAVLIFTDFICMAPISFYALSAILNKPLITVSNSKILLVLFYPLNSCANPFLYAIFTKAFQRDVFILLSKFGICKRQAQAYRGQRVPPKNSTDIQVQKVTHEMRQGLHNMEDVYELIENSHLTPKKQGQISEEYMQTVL
row,Compound,Potency
1,CCCCC(CC)CN1CN(CC(CC)CCCC)CC(C)(N)C1 (centres undefined),21.1 µM (active)
2,CC(=O)c1ccc(C(C)=O)cc1,inactive
3,NC(=S)NC(N)=S,inactive
4,CC(=O)OCC=C(C)C,inactive
5,O=C(/C=C/c1ccccc1)OC/C=C/c1ccccc1,inactive
6,Cc1c2ccccc2c(C)c2c1ccc1ccccc12,inactive
7,CCCCCCCC/C=C\CCCCCCCCN,inactive
8,CC(C)=CCNc1ncnc2c1ncn2[C@@H]1O[C@H](CO)[C@@H](O)[C@H]1O,inactive
9,CN(C)CCN1CCN(c2cccc(Cl)c2)C1=O,inactive
10,CCCCCCCCCCOC(=O)c1ccccc1C(=O)OCCCCCCCC,inactive
11,CC(C)OC(=O)C(O)(CC(=O)O)CC(=O)O,inactive
12,O=S(=O)(O)c1ccc(Nc2nc(Nc3ccc(/C=C/c4ccc(Nc5nc(Nc6ccc(S(=O)(=O)O)cc6)nc(N(CCO)CCO)n5)cc4S(=O)(=O)O)c(S(=O)(=O)O)c3)nc(N(CCO)CCO)n2)cc1,inactive
13,Cc1cccc(C)c1NC(=O)c1ccc(N)cc1,inactive
14,CCOC(=O)NNc1ccc(N(CC)CC(C)O)nn1 (centres undefined),inactive
15,O=C(O)Cc1ccccc1Nc1c(Cl)cccc1Cl,inactive
16,c1ccsc1,inactive
17,NC(=O)c1cccc([N+](=O)[O-])c1,inactive
18,CCc1cccc(CC)c1NC(=O)CN(CC(=O)O)CC(=O)O,inactive
19,Clc1sc(Cl)c(Cl)c1Cl,inactive
20,OC[C@H]1O[C@H](O[C@H]2O[C@H](CO)[C@@H](O)[C@H](O)[C@H]2O)[C@H](O)[C@@H](O)[C@@H]1O,inactive
21,CC(CO)Oc1ccccc1 (centres undefined),inactive
22,COc1c(C)c2c(c(O)c1C/C=C(\C)CCC(=O)OCCN1CCOCC1)C(=O)OC2,inactive
23,CCCc1ccc(OCC(=O)N2CCN(C(=O)COc3ccc(CCC)cc3OC)CC2)c(OC)c1,inactive
24,CN(C)Cc1ccccc1O,inactive
25,CCCCCCOC(=O)C(C)CC (centres undefined),inactive
26,Cc1c(N)cccc1C(F)(F)F,inactive
27,CCN1C(=O)c2ccccc2C1Nc1ccc(OCCN2CCCCC2)cc1 (centres undefined),inactive
28,CCOc1ccc2ccccc2c1C(=O)N[C@@H]1C(=O)N2[C@@H]1SC(C)(C)[C@@H]2C(=O)O,inactive
29,Nc1ccc(C(=O)O)c(O)c1,inactive
